Active and inactive are the calls of the source. Rule as the data show it, unless noted: active = inhibition above about 80%; inactive = the rest.
Key:
[1] = LFS_MB_P medulloblastoma growth inhibition, cell-based, chromothripsis tumors, cisplatin or BGB combos (AID 1671449); settings: LFS_MB_P medulloblastoma cells;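 also: cells exposed for 96 hours; 0% = vehicle DMSO and 100% = killing by high DMSO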
[2] = HDN33 neuroblastoma growth inhibition, cell-based, chromothripsis tumors, cisplatin or BGB combos (AID 1671450); settings: HDN33 neuroblastoma cells, stronger effect = higher value;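 also: cells exposed to compound for four days; 0% = vehicle DMSO and 100% = cell killing by high DMSO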
[3] = ICB984 medulloblastoma cell growth inhibition, synergistic combos for chromothripsis tumors, cisplatin or BGB combos (AID 1671451; call rule not given here;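 also: cells exposed for 96 hours before readout; 0% = vehicle DMSO and 100% = killing by high DMSO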); settings: ICB984 medulloblastoma cells, drug combinations, stronger effect = higher value
[4] = LFS_MB_1R medulloblastoma cell growth inhibition, synergistic combos for chromothripsis tumors, cisplatin or BGB combos (AID 1671452); settings: LFS_MB_1R medulloblastoma cells, stronger effect = higher value;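 also: cells exposed for 96 hours before readout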
[5] = HTB85 osteosarcoma cell growth inhibition, synergistic combos for chromothripsis tumors, BGB or cisplatin IC20 combos (AID 1671453); settings: HTB85 osteosarcoma cells, drug combinations, stronger effect = higher value;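 also: cells exposed for 96 hours before readout; 0% = vehicle DMSO and 100% = high DMSO killing control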
[6] = CRL2098 osteosarcoma cell growth inhibition, synergistic combos for chromothripsis tumors, BGB or cisplatin IC20 combos (AID 1671454); settings: CRL2098 osteosarcoma cells, drug combinations, stronger effect = higher value;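 also: cells exposed for 96 h before readout; 0% = vehicle DMSO and 100% = killing by high DMSO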
[7] = HD-MB03 medulloblastoma cell growth inhibition, synergistic combos for chromothripsis tumors, BGB or cisplatin IC20 combos (AID 1671455; in the data active = inhibition above about 83%;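 also: 0% = vehicle DMSO and 100% = high DMSO as cytotoxic control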); settings: HD-MB03 medulloblastoma cells, stronger effect = higher value
[8] = UWB1.289 ovarian carcinoma cell growth inhibition, synergistic combos for chromothripsis tumors, BGB or cisplatin combos (AID 1671456); settings: UWB1.289 ovarian carcinoma cells, stronger effect = higher value;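 also: cells exposed to compound for four days; 0% = vehicle DMSO and 100% = killing by high DMSO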
[9] = LFS_MB_2R medulloblastoma cell growth inhibition, synergistic combos for chromothripsis tumors, cisplatin combos (AID 1671457); settings: LFS_MB_2R medulloblastoma cells, stronger effect = higher value;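 also: cells exposed to compound for four days before readout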
[10] = MDA-MB-436 breast carcinoma cell growth inhibition, synergistic combos for chromothripsis tumors, BGB or cisplatin combos (AID 1671458; call rule not given here;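 also: cells exposed for 96 hours; 0% = vehicle DMSO and 100% = killing by high DMSO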); settings: MDA-MB-436 breast carcinoma growth inhibition, drug combinations, stronger effect = higher value
[11] = UWB1.289_BRCA1 ovarian cancer growth, cell-based, BGB or cisplatin combinations (AID 1671459); settings: UWB1.289 BRCA1 ovarian carcinoma, drug combinations, stronger effect = higher value
[12] = human astrocyte viability loss, single and combined drugs, cytotoxicity control for chromothriptic childhood tumor combination screen, cell-based, BGB or cisplatin IC20 combos (AID 1671460); settings: Human astrocytes, drug combinations, stronger effect = higher value;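 also: cells exposed to compounds for 96 hours before viability readout; 0% = vehicle and 100% = killing control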
[13] = growth inhibition of BT084 medulloblastoma cells, cell-based, ICGC_MB145, cisplatin and BGB IC40 combos (AID 1671461); settings: drug combinations, stronger effect = higher value;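 also: cells exposed to drugs for 96 hours; 0% = vehicle DMSO and 100% = high DMSO full killing control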
[14] = growth inhibition of RCMB18 medulloblastoma cells, cell-based, cisplatin and BGB IC40 combos (AID 1671462); settings: stronger effect = higher value;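 also: cells exposed to compound for four days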
[15] = growth inhibition of CRL1545 osteosarcoma cells, cell-based, cisplatin and BGB IC20 combos (AID 1671464); settings: stronger effect = higher value;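 also: cells exposed to compound for 96 hours before readout; 0% = vehicle DMSO and 100% = high DMSO killing control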
[16] = measured here: combination with BGB IC40, at 0.05 µM
[17] = measured here: with BGB IC20 combination, at 0.5 µM
[18] = measured here: with cisplatin IC20 combination, at 0.5 µM
[19] = measured here: combination with cisplatin, at 0.5 µM
[20] = measured here: combination with cisplatin, at 5 µM

CCC1(O)C(=O)OCc2c1cc1n(c2=O)Cc2cc3cc(O)ccc3nc2-1 (stereo not drawn)
inhibition ([1]; at 0.5 µM, stronger effect = higher value): -23.8% (inactive)
inhibition ([1]; measured here: combination with BGB IC20, at 0.005 µM): -39%
inhibition ([1]; measured here: combination with BGB IC40, at 0.005 µM): -64.3%
inhibition [1, 16]: -39.2%
inhibition ([1]; measured here: combination with cisplatin, at 0.5 µM, stronger effect = higher value): -28.8%
inhibition ([1]; measured here: combination with cisplatin, at 5 µM, stronger effect = higher value): 80.4%
inhibition ([2]; BGB combo, at 5 µM): 96.2%
inhibition ([2]; at 0.5 µM): 75% (inactive)
inhibition ([2]; cisplatin combo, at 5 µM): 94.5%
inhibition [2, 17]: 83.6%
inhibition [2, 18]: 67.2%
inhibition ([2]; single agent, at 5 µM): 96%
inhibition ([3]; BGB IC20 combo, at 0.005 µM): -7.43%
inhibition ([3]; BGB IC40 combo, at 0.005 µM): -6.67%
inhibition ([3]; BGB IC40 combo, at 0.05 µM): 96.1%
inhibition ([3]; at 0.5 µM): -15.7% (inactive)
inhibition ([3]; cisplatin combo, at 0.05 µM): 96.4%
inhibition ([3]; cisplatin combo, at 0.5 µM): -28.1%
inhibition ([3]; cisplatin combo, at 5 µM): -59%
inhibition ([3]; measured here: 5 uM single agent, at 5 µM): -24.3%
inhibition ([4]; at 0.5 µM): 46% (inactive)
inhibition [4, 16]: -11.8%
inhibition [4, 19]: 91.8%
inhibition [4, 20]: 84.6%
inhibition ([5]; at 0.5 µM): 98% (active)
inhibition ([5]; measured here: with BGB IC20, at 0.5 µM): 97.4%
inhibition ([5]; measured here: with BGB IC20, at 5 µM): 98%
inhibition ([5]; measured here: with cisplatin IC20, at 0.5 µM): 97.8%
inhibition ([5]; measured here: with cisplatin IC20, at 5 µM): 99.5%
inhibition ([5]; single agent, at 5 µM): 99.6%
inhibition ([6]; at 0.5 µM): 43.5% (inactive)
inhibition ([6]; measured here: combination with BGB at IC20, at 0.5 µM): 62.2%
inhibition ([6]; measured here: combination with cisplatin at IC20, at 0.5 µM): 19%
inhibition ([7]; at 0.5 µM): 98.3% (active)
inhibition ([7]; measured here: combo with BGB at IC20, at 0.5 µM): 98%
inhibition ([7]; measured here: combo with cisplatin at IC20, at 0.5 µM): 98.2%
inhibition ([8]; at 0.5 µM): 83.6% (active)
inhibition ([8]; measured here: inhibition with BGB combination, at 0.05 µM): 5.35%
inhibition ([8]; measured here: inhibition with cisplatin combination, at 0.05 µM): 7.19%
inhibition ([9]; at 0.5 µM): -2.53% (inactive)
inhibition [9, 19]: 28.3%
inhibition [9, 20]: 65.3%
inhibition ([10]; at 0.5 µM): 65.8% (inactive)
inhibition ([10]; measured here: BGB combination, at 0.5 µM): 59%
inhibition ([10]; measured here: BGB combination, at 5 µM): 70.2%
inhibition ([10]; measured here: cisplatin combination, at 0.5 µM): 63.8%
inhibition ([10]; measured here: cisplatin combination, at 5 µM): 80.3%
inhibition ([11]; BGB combination, concentration series, at 5 µM): 95.1%
inhibition ([11]; at 0.5 µM): 89% (active)
inhibition ([11]; cisplatin combination, concentration series, at 5 µM): 102%
inhibition ([12]; at 0.5 µM): 73.4% (inactive)
inhibition ([12]; measured here: combo with BGB IC20, at 0.5 µM): 82.6%
inhibition ([12]; measured here: combo with cisplatin IC20, at 0.5 µM): 57.6%
inhibition ([13]; at 0.5 µM): 1.31% (inactive)
inhibition ([13]; cisplatin combination, at 0.5 µM): 54.4%
inhibition ([13]; cisplatin combination, at 5 µM): -68.1%
inhibition ([13]; measured here: BGB IC40 combination 0.05 uM, at 0.05 µM): -44.1%
inhibition ([13]; single agent, at 5 µM): -0.722%
inhibition ([14]; at 0.5 µM): 24% (inactive)
inhibition ([14]; cisplatin combo, at 5 µM): 79.3%
inhibition ([14]; measured here: BGB IC40 combination, at 0.05 µM): -9.73%
inhibition [14, 19]: 24.7%
inhibition ([14]; single agent, at 5 µM): 49.8%
inhibition ([15]; at 0.5 µM): 74.6% (inactive)
inhibition [15, 17]: 87.6%
inhibition [15, 18]: 67.5%
inhibition ([15]; single agent, at 0.05 µM): 14.1%
inhibition ([15]; single agent, at 5 µM): 99.4%
